High-throughput results (PubChem BioAssay)
In the library only some 6.6% were active in any assay of this set; here they are far more common.
BoNT-A LC inh2 – inhibitors of Botulinum neurotoxin A light chain protease | multiplex microsphere protease substrate cleavage, flow cytometry | inhibition, % at 10 µM | hit rate 0.17% among 360,000; also: plate controls were buffer without enzyme for full effect and enzyme alone for no effect
GDH-TPI counter – inhibits GDH-TPI coupling enzymes, artifact for Mtb FBA screen. AID 588335. hit rate 1.2% among 360,000. inhibition, % at 4.8 µM. GDH-TPI coupled enzyme counterscreen, NADH absorbance; in the data active = inhibition above about 30%;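 also: 0% = DMSO wells and 100% = wells lacking the enzyme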
FBA Mtb inh – inhibits M. tuberculosis FBA enzyme; inhibition, % at 1 µM; AID 588726; purified M. tuberculosis FBA, fluorescence read-out; hit rate 2.3% among 360,000; P9WQA3; in the data active = inhibition above about 27%;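 also: 0% = vehicle and 100% = reference inhibitor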
Target sequence (P9WQA3 whole entry, looked up): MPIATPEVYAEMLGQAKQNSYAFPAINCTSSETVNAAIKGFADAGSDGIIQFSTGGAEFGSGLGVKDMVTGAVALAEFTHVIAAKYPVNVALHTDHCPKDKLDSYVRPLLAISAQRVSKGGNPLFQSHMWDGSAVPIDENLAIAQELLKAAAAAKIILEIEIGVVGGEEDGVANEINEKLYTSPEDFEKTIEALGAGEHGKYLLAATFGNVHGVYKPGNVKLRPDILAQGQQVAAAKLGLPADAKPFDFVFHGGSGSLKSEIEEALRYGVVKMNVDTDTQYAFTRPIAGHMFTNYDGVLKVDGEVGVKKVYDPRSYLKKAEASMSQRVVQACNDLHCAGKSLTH
BoNT-F LC inh – BoNT F light chain protease inhibition; Multiplex microsphere protease cleavage assay, flow cytometry; inhibition, % at 10 µM; hit rate 0.22% among 360,000; AID 588497; in the data active = inhibition above about 35%, passing the limit was not always enough; inconclusive = no clear call, values can overlap the other calls; also: plate controls were buffer without enzyme for full effect and enzyme alone for no effect
Anthrax LF inh2 – anthrax lethal factor protease inhibition; inhibition, % at 10 µM; multiplex microsphere protease cleavage assay, LF; hit rate 0.12% among 360,000; P15917; also: plate controls were buffer without enzyme for full effect and enzyme alone for no effect
Bead autofluor – counter-screen for toxin protease inhibitors: compound fluorescence. fluorescence intensity (concentration not given with the values). AID 624483. compound autofluorescence counterscreen, microsphere flow cytometry; active compounds read high. hit rate 3.1% among 360,000; in the data active = fluorescence intensity above about 16000; inconclusive = no clear call, values can overlap the other calls
An asterisk follows results filed as active; u = inconclusive; x = no result shown; + = active, no number. Rule as the data show it, unless noted: active = inhibition above about 30%; inconclusive = no clear call, values can overlap the other calls; inactive = below that.

SMILES	BoNT-A LC inh2	GDH-TPI counter	FBA Mtb inh	BoNT-F LC inh	Anthrax LF inh2	Bead autofluor
NS(=O)(=O)c1cccc(NC(=O)CN2C(=O)C(=O)N(Cc3ccccc3)C2=O)c1	0	-4	1	0	-6	3238
CCOC(=O)c1c(NC(NC(=O)C(C)C)C(Cl)(Cl)Cl)sc2c1CCC2 (stereo unspecified)	4	7	7	47*	-4	2881
Cc1nc(S(=O)(=O)c2ccc(Cl)cc2)c(N(C)C)o1	0	-3	-2	2	0	6002
O=[N+]([O-])c1cccc(-c2ncc3ccccn23)c1	7	14	-1	-5	2	4652
Cc1ccc2c(c1)C(c1ccc(N3CCOCC3)cc1)=NNC(c1cccs1)=N2	0	-9	-5	1	-2	20609*
COc1ccc(C2SCC(=O)Nc3c2c(C)nn3C2CCOC(C)(C)C2)cc1OC (stereo unspecified)	u	8	0	-2	-3	23587*
CC(C)[C@H](NC(=O)[C@@H]1Cc2c([nH]c3ccccc23)C2c3ccccc3C(=O)N21)C(=O)N1CCC[C@H]1C(=O)O (stereo partly specified)	-1	3	4	8	-6	5766
COc1ccc2c(c1)CCc1c(C(=O)NCCCn3ccnc3)noc1-2	1	14	4	0	-2	22596*
O=C(c1ccccc1NS(=O)(=O)c1ccc(F)cc1)N1CCOCC1	5	2	-2	2	-2	5219
CCOC(=O)C1CCN(C(=O)CN2C(=O)C(CC)Oc3ccccc32)CC1 (stereo unspecified)	0	7	3	-11	0	9231
Cn1c(=O)cc(OCCCC(=O)Nc2ccc3c(c2)OCCO3)c2ccccc21	2	-10	-3	2	-2	21630*
CCc1cc(OCCCSc2nc(C)cc(=O)[nH]2)ccc1Cl	u	5	-2	-3	0	24555*
COCC(C)NCc1ccc(C)cc1C (stereo unspecified)	4	-4	2	0	0	18417*
CNC(=S)NCc1ccc2[nH]c(C)cc2c1	4	-3	-1	-29	-10	3850
C1=C(CCNCC2CC2)CCCC1	0	-3	1	-6	-1	10768
COCCn1c(SCC(=O)NCc2cccs2)nnc1-c1ccc(OC)cc1	0	-2	-1	0	0	9387
Cc1ccc2nc(-c3ccc(NC(=O)CSCC(=O)O)cc3)sc2c1	-1	49*	199*	-9	9	4739
N#Cc1c(N)nc(SCC(=O)NC2CCCCC2)c(C#N)c1-c1ccc(Cl)cc1	2	8	0	3	3	16126*
Cc1cc(C(F)F)n2ncc(C(=O)NCc3ccccc3F)c2n1	0	1	4	4	-2	2503
O=C(Nc1nnc(-c2ccc(F)cc2)s1)c1ccco1	-2	6	-1	-5	3	4087
Cc1nc2ccccc2c2oc(C(=O)NCCCN3CCCC3=O)cc12	-1	14	6	-12	-6	4889
CC(=O)n1nc(-c2ccc(Cl)cc2)nc1NCc1ccco1	-3	-3	1	-5	-1	21596*
Cc1ccccc1-n1nc(C)c(N=O)c1N	0	5	113*	0	-6	4268
CCOc1ccc(C2=Nn3c(nnc3-c3cccnc3)SC2)cc1	u	18	-1	-3	-1	20067*
COc1ccc(N(CC(=O)Nc2ccc(C)cn2)S(=O)(=O)c2c(C)noc2C)cc1	-3	11	0	-6	-2	17199*
SMILES	BoNT-A LC inh2	GDH-TPI counter	FBA Mtb inh	BoNT-F LC inh	Anthrax LF inh2	Bead autofluor
COc1ccc(S(=O)(=O)Nc2ccccc2C(=O)N2CCOCC2)cc1Cl	-40	6	10	-62	-13	17400*
C=CC[C@H](CC(=O)NCCO)C(=O)N[C@@H](COC(=O)[C@@H](CC=C)CC(=O)OC(C)(C)C)Cc1c[nH]c2ccccc12	-1	-3	4	-15	13	4971
O=C(/C=C/NCc1cccnc1)c1ccc(-c2ccccc2)cc1	-2	36*	5	8	-4	4204
CCOC(=O)c1ccc2nc(C(F)(F)F)[nH]c(=O)c2c1	-1	5	42*	u	-9	4884
N=c1c(S(=O)(=O)c2ccc(Br)cc2)cc2c(=O)n3ccccc3nc2n1Cc1ccco1	1	15	131*	3	1	5301
COc1ccc(/C=N/Nc2ccc(C(=O)O)cc2)cc1OC	-1	47*	-2	-8	-3	5282
COc1ccc(CSc2nnc(-c3ccncc3)n2N)cc1	-3	-4	-2	5	3	4024
COc1ccc2nc(NC(=O)Cc3cccs3)sc2c1	0	6	4	-5	-1	3287
COc1ccc(Oc2cnc3ccccc3n2)cc1	0	4	-1	8	-1	2240
Cc1ccc2nc(-c3ccc(Br)cc3)cc(C(=O)NCC3CCCO3)c2c1 (stereo unspecified)	1	19	2	5	-3	3560
COc1ccc(C2C(C(C)=O)=C(O)C(=O)N2CCc2ccccc2)c(OC)c1 (stereo unspecified)	0	37*	-3	-4	-1	16192*
C=CCN(CC=C)CCCOc1ccc(Br)cc1Cl	-2	-6	-3	-4	0	3007
O=c1[nH]c(/C=C/c2ccc(Br)cc2)nc2ccccc12	-2	-2	0	8	-8	3493
Nc1c(C(=O)NCc2ccc3c(c2)OCO3)c2nc3ccccc3nc2n1CCCN1CCOCC1	16	2	10	-14	5	11356
Cc1ccc(CNC(=O)c2ccc3c(c2)S(=O)(=O)c2ccccc2C3=O)o1	1	9	3	-5	-2	3889
Cc1ccc(C)c(CN2C(=O)C3(OCCCO3)c3ccccc32)c1	-1	-2	-2	-2	-3	23436*
O=C(Nc1ccccc1C(F)(F)F)N1CCN(c2ccc3nnc(-c4ccc(F)cc4)n3n2)CC1	0	-6	1	-9	-1	10256
CC1=C(C(=O)OCC(C)C)C(c2ccsc2)NC(=O)N1 (stereo unspecified)	0	12	-1	-3	-5	16729*
CCOc1ccc(C2C(C(=O)OC)=CN(CCOC)C=C2C(=O)OC)cc1	-1	8	+	-11	1	10009
CC(=O)Nc1cc(-c2ccc(C(=O)N3CCOCC3)cc2)cn2c(-c3ccc(F)c(Cl)c3)cnc12	0	4	-1	-6	-3	3710
CCC(=O)Nc1nnc(/C=C/c2ccc(OC)cc2)s1	u	43*	-12	u	14	3595
CCN1C(=O)CS/C1=N\S(=O)(=O)c1ccccc1	0	2	3	-1	0	5593
Cc1ccc(Cn2ccc(NC(=O)c3cc(-c4ccco4)on3)n2)cc1	6	0	6	5	-6	21800*
Cc1cccn2c(=O)c3cc(C(=O)NCC(C)C)sc3nc12	1	10	20	3	-1	3632
